An excerpt weighted towards active compounds, which were near 1.8% of everything screened.
PrPC TRFRET = inhibitors of human cell surface prion protein PrPC, primary screen, cell-based, TR-FRET. Major prion protein (Homo sapiens), P04156. TR-FRET read-out. inhibition, % at 13.8 µM. 370,000 tested, 0.43% active. AID 720596, 2013; in the data active = inhibition above about 24%; also: 0% = median of the test wells and 100% = reference compound wells
MazF activator = activators of E. coli MazEF toxin-antitoxin RNase, primary screen, biochemical, fluorescence, uHTS; Endoribonuclease toxin MazF (Escherichia coli (strain K12)), P0AE70; FAM/BHQ RNA-DNA oligo cleavage fluorescence, 5 h; activation, % at 20 µM; 350,000 tested, 0.32% active; AID 504720, 2011; in the data active = activation above about 50%
PfHsp40 rescue = rescue of yeast from PfHsp40 toxicity, primary screen, S. cerevisiae, ATP luminescence; S. cerevisiae expressing PfHsp40, growth rescue; growth rescue, % at 12.5 µM; 340,000 tested, 0.68% active; in the data active = growth rescue above about 28%, passing the limit was not always enough;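 also: yeast W303a lacking pdr1 and pdr3 grown in galactose medium; growth measured after three days at 30 °C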
SSB-PriA inh = inhibitors of Klebsiella pneumoniae PriA binding to SSB C-terminal tail, primary screen, biochemical, AlphaScreen. AlphaScreen SSBct-PriA binding, biotinylated peptide. PriA–SSB C-terminal tail interaction (Klebsiella pneumoniae). AID 1272365, 2023. 430,000 tested, 0.6% active. inhibition, % at 33 µM; in the data active = inhibition mostly above about 37%, no sharp cut-off; inactive = mostly below about 20%;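 also: plate controls were negative control peptide for no effect and reference peptide for full effect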
PrP 5UTR inh = inhibition of PrP 5' UTR reporter expression; 340,000 tested, 0.35% active; cell-based PrP 5' UTR mRNA reporter, plate reader; inhibition, % (test concentration not listed); in the data active = inhibition above about 52%; also: 0 = median of the neutral control wells
PrPC TRFRET cf = confirmation of inhibitors of cell surface human prion protein, confirmation, cell-based, TR-FRET; inhibition, % at 13.8 µM; 1,500 tested, 65% active; shares compounds with PrPC TRFRET; cell surface PrPC level; in the data active = inhibition above about 25%
LD9 cytotox = cytotoxicity in LD9 cells, cytotoxicity control for cell surface PrPc inhibitor project, cell-based, luminescence, high throughput; shares compounds with PrPC TRFRET; luminescence viability; inhibition, % at 13.8 µM; 1,500 tested, 29% active; AID 743201, 2013; in the data active = inhibition above about 9.5%
* marks the source's active call; other numbers are inactive results; i = inactive; / = not tested or not shown.

SMILES	PrPC TRFRET	MazF activator	PfHsp40 rescue	SSB-PriA inh	PrP 5UTR inh	PrPC TRFRET cf	LD9 cytotox
N#CCC(N)=C(C#N)C#N	61*	12	1	-3	-21	18	-3
Cc1cc(-c2ccccc2)n2ncnc2n1	28*	2	-1	-14	-17	-3	-7
C=C[C@@]1(C)CC(=O)[C@]2(O)[C@@]3(C)[C@@H](O)CCC(C)(C)[C@@H]3[C@H](O)[C@H](OC(C)=O)[C@@]2(C)O1	34*	8	-1	-7	1	26*	-9
Cc1ccc(C=NN=Cc2ccc(C)cc2)cc1	/	/	/	-6	/	/	/
Cc1sc2ncnc(SCC(=O)N3CCCC3=O)c2c1C	27*	2	0	-23	-15	40*	-3
COc1cc(C(=O)O/N=C2\C=CC(=O)C=C2C)cc(OC)c1OC	-10	2	-1	/	-7	/	/
Nc1ccc2ccccc2c1	7	0	-1	23	-18	/	/
Fc1cccc(Cc2c(-c3ccco3)nc3ccc(Br)cn23)c1	51*	/	/	/	/	70*	0
CCCC=NNC(=O)c1cc(Br)ccc1O	/	/	/	-8	/	/	/
Cc1cc(C)cc(NC(=O)CCC(=O)Nc2nnc(C(C)C)s2)c1	-11	14	-1	8	-4	/	/
c1cc(SC2CCCCC2)cc(-c2nc3cnccn3c2NC2CCCCC2)c1	9	-48	0	-17	0	/	/
O=C(Cc1cccs1)Nc1cccc(C(=O)Nc2ccco2)c1	27*	5	0	0	-19	10	-7
CC(=O)c1ccc(NC(=O)Nc2ccc(Cl)cc2)cc1	28*	11	1	-8	-131	24	1
Cc1onc(-c2ccccc2Cl)c1C(=O)OCC(=O)N1CCCc2ccccc21	30*	-7	1	-3	-3	6	2
Cc1cc(NC(=O)CSc2nc(-c3ccccc3)c(C#N)c(=O)[nH]2)no1	41*	0	-1	-10	-4	56*	-5
CN(Cc1ccccc1)S(=O)(=O)c1ccc(Cl)c(C(=O)N2CCOCC2)c1	3	2	/	/	/	/	/
N#C/C(=C\c1ccc(C2CC2c2ccccc2)o1)C(=O)Nc1ccc(Cl)c(Cl)c1 (centres undefined)	/	/	/	-5	/	/	/
COc1ccc(Br)cc1CNC(=O)c1ccc2c(c1)N(C)CCS2	37*	-6	2	-5	-18	51*	-1
CCCN1C(=O)C(C)(C)COc2ccc(NC(=O)c3ccccc3C)cc21	/	/	/	19	/	/	/
Cc1ccc(NC(=S)Nc2cccc3cnccc23)cc1	3	-2	-2	10	-27	/	/
CCOC(=O)c1c(/N=C/N(C)C)sc(/C=N/Nc2ccccc2)c1-c1ccccc1	54*	5	0	/	-24	40*	0
CCCCCCCC/C=C\CCCCCCCC(=O)NCCc1ccc(O)c(O)c1	83*	-5	20	20	-3	44*	65*
NC(=S)N/N=C1\CC(n2nnn(-c3cccc(Cl)c3)c2=S)C2COC1O2 (centres undefined)	28*	4	1	/	-26	42*	-4
CC(=O)CSc1ncnc2sc3c(c12)CCCC3	30*	-14	3	-20	-14	20	-10
O=C(CSc1cccc2cccnc12)N/N=C/c1ccc(Br)cc1	/	/	/	i	/	/	/
SMILES	PrPC TRFRET	MazF activator	PfHsp40 rescue	SSB-PriA inh	PrP 5UTR inh	PrPC TRFRET cf	LD9 cytotox
C=CCN(c1ccccc1)S(=O)(=O)c1cccc(C(=O)O)c1	1	-4	0	-9	-7	/	/
Cc1nnc(NC(=O)c2cccc(F)c2)s1	0	3	1	8	-15	/	/
CCN(CC)CC(C)(C)C(=O)/C=C/c1ccc(/C=C/C(=O)C(C)(C)CN(CC)CC)cc1	90*	11	0	-2	46	105*	96*
COc1ccc(OC)c(/C=N\NC(=O)c2ccc(COc3ccc(C)cc3[N+](=O)[O-])o2)c1	0	-22	-1	/	-12	/	/
OC[C@@H]1CN(Cc2ccc(Cl)cc2)C[C@H](n2cnc3c(Nc4ccccc4)ncnc32)O1	41*	/	/	/	/	20	-2
Cc1n[nH]c(=O)nc1NN=Cc1ccc(O)c([N+](=O)[O-])c1	/	/	/	-15	/	/	/
CC(O)C1C=C/C=C/C(=O)OC2CC3OC4C5OC5(C)C(O)CC4(COC(=O)C(O)C(C)CCO1)C2(C)C31CO1 (centres undefined)	/	/	/	-6	/	/	/
COc1ccc(S(=O)(=O)N2CCCCC2c2cc(C(=O)Nc3ccc4c(c3)OCO4)no2)cc1 (centres undefined)	28*	/	/	/	/	18	-3
Cc1ccc(NS(=O)(=O)c2ccc(-c3cnc(C4CC4)o3)cc2)cc1	6	-1	0	15	-33	/	/
CC(C)N1CCc2c(sc(NC(=O)c3ccc(S(=O)(=O)N4CCCCC4C)cc3)c2C(N)=O)C1 (centres undefined)	43*	-12	0	0	-2	-3	7
Cc1ccc(-n2ncc3c(=O)n(Cc4ccccn4)cnc32)cc1C	-4	-4	-1	-13	-25	/	/
COc1ccc(CCNC(=O)N2CCC(Oc3ccc(Cl)cn3)CC2)cc1	/	/	/	-10	/	/	/
C=CCNc1nc(C(=O)OCC(=O)c2cccc(Br)c2)cs1	-1	-4	0	1	-11	/	/
CC(C)(C)c1nnc(NC(=O)c2ccc(Cl)nc2)s1	-3	-12	0	4	-40	/	/
COc1ccc(/C=C/C(=O)Nc2ccc(-n3nncc3-c3ccc(OC)c(OC)c3)cc2)cc1OC	25*	-18	0	0	2	28*	9.9*
N#C/C(=C\c1ccc(O)cc1)C(=O)Nc1ccc(Cl)cc1	/	/	/	6	/	/	/
N#Cc1c([N+](=O)[O-])cc([N+](=O)[O-])cc1S(=O)(=O)Cc1ccccc1	42*	-2	17	-18	-30	84*	98*
O=c1cc(CSc2nc3ccccc3[nH]2)c2ccccc2[nH]1	-1	3	-1	-7	/	/	/
Cc1ccc(-c2c(CC(=O)O)c(C)nc3sc4c(c23)CCCC4)cc1	36*	-7	5	1	-17	44*	-4
